# Results published in publication PMC11062922 (Nature Chemical Biology, 2023).
# Like-named read-outs stand apart in the source and are kept apart here.
# What was measured:
# [1] = tested on: CDK16; set-up: species or system human, MV4-11 + K-562 + COLO205 + SK-N-BE2 + OVCAR-8; conditions: read-out: apparent Kd, n = 1
# [2] = tested on: CDK2; set-up: species or system human, MV4-11 + K-562 + COLO205 + SK-N-BE2 + OVCAR-8; conditions: read-out: apparent Kd, n = 1
# [3] = tested on: CDK4; set-up: species or system human, MV4-11 + K-562 + COLO205 + SK-N-BE2 + OVCAR-8; conditions: read-out: apparent Kd; compound concentrations: 100 nM and 1000 nM (sheet 'Samples'), CATDS: 3.5176707262462401E-2; n = 1
# [4] = tested on: CDK9; set-up: species or system human, MV4-11 + K-562 + COLO205 + SK-N-BE2 + OVCAR-8; conditions: read-out: apparent Kd; compound concentrations: 100 nM and 1000 nM (sheet 'Samples'), CATDS: 6.6122234274616706E-2; n = 1
# [5] = tested on: CDKL5; set-up: species or system human, MV4-11 + K-562 + COLO205 + SK-N-BE2 + OVCAR-8; conditions: read-out: apparent Kd, n = 1
# [6] = tested on: CLK1; set-up: species or system human, MV4-11 + K-562 + COLO205 + SK-N-BE2 + OVCAR-8; conditions: read-out: apparent Kd; compound concentrations: 100 nM and 1000 nM (sheet 'Samples'), CATDS: 0.131869322388253; n = 1
# [7] = tested on: CLK4; set-up: species or system human, MV4-11 + K-562 + COLO205 + SK-N-BE2 + OVCAR-8; conditions: read-out: apparent Kd; compound concentrations: 100 nM and 1000 nM (sheet 'Samples'), CATDS: 7.3732839889054297E-2; n = 1
# [8] = tested on: CSNK1D; set-up: species or system human, MV4-11 + K-562 + COLO205 + SK-N-BE2 + OVCAR-8; conditions: read-out: apparent Kd, compound concentrations: 100 nM and 1000 nM (sheet 'Samples'), n = 1
# [9] = tested on: CSNK1E; set-up: species or system human, MV4-11 + K-562 + COLO205 + SK-N-BE2 + OVCAR-8; conditions: read-out: apparent Kd, compound concentrations: 100 nM and 1000 nM (sheet 'Samples'), n = 1
# [10] = tested on: DYRK1A; set-up: species or system human, MV4-11 + K-562 + COLO205 + SK-N-BE2 + OVCAR-8; conditions: read-out: apparent Kd; compound concentrations: 100 nM and 1000 nM (sheet 'Samples'), CATDS: 4.1731549571109597E-2; n = 1
# [11] = tested on: FLT3; set-up: species or system human, MV4-11 + K-562 + COLO205 + SK-N-BE2 + OVCAR-8; conditions: read-out: apparent Kd, n = 1
# [12] = tested on: GSK3A; set-up: species or system human, MV4-11 + K-562 + COLO205 + SK-N-BE2 + OVCAR-8; conditions: read-out: apparent Kd, n = 1
# [13] = tested on: GSK3B; set-up: species or system human, MV4-11 + K-562 + COLO205 + SK-N-BE2 + OVCAR-8; conditions: read-out: apparent Kd, n = 1
# [14] = tested on: ICK; set-up: species or system human, MV4-11 + K-562 + COLO205 + SK-N-BE2 + OVCAR-8; conditions: read-out: apparent Kd, n = 1
# [15] = tested on: NEK9; set-up: species or system human, MV4-11 + K-562 + COLO205 + SK-N-BE2 + OVCAR-8; conditions: read-out: apparent Kd; compound concentrations: 100 nM and 1000 nM (sheet 'Samples'), CATDS: 3.4709334986352897E-2; n = 1
# [16] = tested on: NNT; set-up: species or system human, MV4-11 + K-562 + COLO205 + SK-N-BE2 + OVCAR-8; conditions: read-out: apparent Kd, n = 1
# [17] = tested on: NUAK1; set-up: species or system human, MV4-11 + K-562 + COLO205 + SK-N-BE2 + OVCAR-8; conditions: read-out: apparent Kd; compound concentrations: 100 nM and 1000 nM (sheet 'Samples'), CATDS: 4.2227707983222298E-2; n = 1
# [18] = target: Q6ZSR9 (human, UniProt Q6ZSR9); set-up: species or system MV4-11 + K-562 + COLO205 + SK-N-BE2 + OVCAR-8; conditions: read-out: apparent Kd; compound concentrations: 100 nM and 1000 nM (sheet 'Samples'), CATDS: 7.3176607259513596E-2; n = 1
# Q6ZSR9, sequence (Q6ZSR9 whole entry, looked up): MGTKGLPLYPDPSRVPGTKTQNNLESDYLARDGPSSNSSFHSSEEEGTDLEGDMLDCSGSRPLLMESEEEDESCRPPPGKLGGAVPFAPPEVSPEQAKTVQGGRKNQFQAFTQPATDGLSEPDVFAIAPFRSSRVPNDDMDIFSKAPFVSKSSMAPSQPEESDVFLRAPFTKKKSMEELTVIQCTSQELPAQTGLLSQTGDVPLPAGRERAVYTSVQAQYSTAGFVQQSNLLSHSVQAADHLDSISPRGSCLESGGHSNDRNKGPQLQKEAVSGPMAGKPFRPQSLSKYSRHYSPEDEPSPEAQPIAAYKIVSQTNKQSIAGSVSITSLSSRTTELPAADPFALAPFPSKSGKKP
# [19] = tested on: RIOK2; set-up: species or system human, MV4-11 + K-562 + COLO205 + SK-N-BE2 + OVCAR-8; conditions: read-out: apparent Kd; compound concentrations: 100 nM and 1000 nM (sheet 'Samples'), CATDS: 3.29501520790835E-2; n = 1
# [20] = tested on: TGFBR2; set-up: species or system human, MV4-11 + K-562 + COLO205 + SK-N-BE2 + OVCAR-8; conditions: read-out: apparent Kd; compound concentrations: 100 nM and 1000 nM (sheet 'Samples'), CATDS: 8.2747157817186001E-2; n = 1
# [21] = tested on: CDK17; set-up: species or system human, MV4-11 + K-562 + COLO205 + SK-N-BE2 + OVCAR-8; conditions: read-out: apparent Kd; compound concentrations:100 nM and 1000 nM (sheet 'Samples'); n = 1
# [22] = tested on: CDK6; set-up: species or system human, MV4-11 + K-562 + COLO205 + SK-N-BE2 + OVCAR-8; conditions: read-out: apparent Kd; compound concentrations:100 nM and 1000 nM (sheet 'Samples'); n = 1
# [23] = tested on: CDC42; set-up: species or system human, MV4-11 + K-562 + COLO205 + SK-N-BE2 + OVCAR-8; conditions: read-out: apparent Kd, compound concentrations: 100 nM and 1000 nM (sheet 'Samples'), n = 1
# [24] = tested on: CSNK1A1; set-up: species or system human, MV4-11 + K-562 + COLO205 + SK-N-BE2 + OVCAR-8; conditions: read-out: apparent Kd; compound concentrations: 100 nM and 1000 nM (sheet 'Samples'), CATDS: 8.7123517988238197E-2; n = 1
# [25] = tested on: MAPK10; set-up: species or system human, MV4-11 + K-562 + COLO205 + SK-N-BE2 + OVCAR-8; conditions: read-out: apparent Kd; compound concentrations: 100 nM and 1000 nM (sheet 'Samples'), CATDS: 0.11305020597261101; n = 1
# [26] = tested on: MAPK14; set-up: species or system human, MV4-11 + K-562 + COLO205 + SK-N-BE2 + OVCAR-8; conditions: read-out: apparent Kd; compound concentrations: 100 nM and 1000 nM (sheet 'Samples'), CATDS: 9.3591045937798004E-2; n = 1
# [27] = tested on: MAPK9; set-up: species or system human, MV4-11 + K-562 + COLO205 + SK-N-BE2 + OVCAR-8; conditions: read-out: apparent Kd; compound concentrations: 100 nM and 1000 nM (sheet 'Samples'), CATDS: 8.8395799729483998E-2; n = 1
# [28] = tested on: MAPKAPK2; set-up: species or system human, MV4-11 + K-562 + COLO205 + SK-N-BE2 + OVCAR-8; conditions: read-out: apparent Kd; compound concentrations: 100 nM and 1000 nM (sheet 'Samples'), CATDS: 0.13823017842708299; n = 1
# [29] = tested on: RIPK2; set-up: species or system human, MV4-11 + K-562 + COLO205 + SK-N-BE2 + OVCAR-8; conditions: read-out: apparent Kd, compound concentrations: 100 nM and 1000 nM (sheet 'Samples'), n = 1
# [30] = tested on: EGFR; set-up: species or system human, MV4-11 + K-562 + COLO205 + SK-N-BE2 + OVCAR-8; conditions: read-out: apparent Kd; compound concentrations: 100 nM and 1000 nM (sheet 'Samples'), CATDS: 0.71685181489177596; n = 1
# [31] = tested on: ERBB3; set-up: species or system human, MV4-11 + K-562 + COLO205 + SK-N-BE2 + OVCAR-8; conditions: read-out: apparent Kd; compound concentrations: 100 nM and 1000 nM (sheet 'Samples'), CATDS: 0.132982955491593; n = 1
# [32] = tested on: RAB5C; set-up: species or system human, MV4-11 + K-562 + COLO205 + SK-N-BE2 + OVCAR-8; conditions: read-out: apparent Kd; compound concentrations: 100 nM and 1000 nM (sheet 'Samples'), CATDS: 0.157008240219803; n = 1
# [33] = compound concentrations:100 nM and 1000 nM (sheet 'Samples')
compound,measurement,setting,value
COc1cccc(Nc2nccc(-c3cnn4ncccc34)n2)c1 [GW810576X],potency estimated from few doses,"[1]; compound concentrations: 100 nM and 1000 nM (sheet 'Samples'), CATDS: 3.1157097879833801E-2",2.23 µM
same,potency estimated from few doses,"[2]; compound concentrations: 100 nM and 1000 nM (sheet 'Samples'), CATDS: 3.2251458753321499E-2",1.8 µM
same,potency estimated from few doses,[3],1.13 µM
same,potency estimated from few doses,[4],0.119 µM
same,potency estimated from few doses,"[5]; compound concentrations: 100 nM and 1000 nM (sheet 'Samples'), CATDS: 0.306088725314409",0.00845 µM
same,potency estimated from few doses,[6],0.0292 µM
same,potency estimated from few doses,[7],0.0909 µM
same,potency estimated from few doses,[8]; CATDS: 3.5838047250471398E-2,1.03 µM
same,potency estimated from few doses,[9]; CATDS: 3.1149336029707601E-2,2.23 µM
same,potency estimated from few doses,[10],0.529 µM
same,potency estimated from few doses,"[11]; compound concentrations: 100 nM and 1000 nM (sheet 'Samples'), CATDS: 6.99540125282513E-2",0.103 µM
same,potency estimated from few doses,"[12]; compound concentrations: 100 nM and 1000 nM (sheet 'Samples'), CATDS: 0.103253823443788",0.045 µM
same,potency estimated from few doses,"[13]; compound concentrations: 100 nM and 1000 nM (sheet 'Samples'), CATDS: 9.7411606637186801E-2",0.0503 µM
same,potency estimated from few doses,"[14]; compound concentrations: 100 nM and 1000 nM (sheet 'Samples'), CATDS: 8.4231126757800603E-2",0.0675 µM
same,potency estimated from few doses,[15],1.21 µM
same,potency estimated from few doses,"[16]; compound concentrations: 100 nM and 1000 nM (sheet 'Samples'), CATDS: 3.3051747730414797E-2",1.57 µM
same,potency estimated from few doses,[17],0.505 µM
same,potency estimated from few doses,[18],0.0926 µM
same,potency estimated from few doses,[19],1.59 µM
same,potency estimated from few doses,[20],0.0702 µM
CN(C)CCCC(=O)Nc1n[nH]c2nnc(-c3ccccc3)cc12.Cl [SB-627772-A],potency estimated from few doses,[1]; [33],1.84 µM
same,potency estimated from few doses,[5]; [33],0.0046 µM
same,potency estimated from few doses,[12]; [33],0.00615 µM
same,potency estimated from few doses,[13]; [33],0.0171 µM
O=C(Nc1n[nH]c2cc(-c3ccoc3)ccc12)C1CC1 [SB-738481],potency estimated from few doses,[2]; [33],1.47 µM
same,potency estimated from few doses,[5]; [33],1.1 µM
same,potency estimated from few doses,[11]; [33],0.884 µM
CS(=O)(=O)N1CCC(Nc2ncc(C(=O)c3c(F)cccc3F)c(N)n2)CC1 [RO4930481-000],potency estimated from few doses,[1]; [33],1.35 µM
same,potency estimated from few doses,[21],1.47 µM
same,potency estimated from few doses,[2]; [33],1 µM
same,potency estimated from few doses,[22],1.75 µM
same,potency estimated from few doses,[14]; [33],1.26 µM
same,potency estimated from few doses,[16]; [33],1.11 µM
Fc1ccc(-c2nc3n(c2-c2ccncc2)CCS3)cc1 [GI98581X],potency estimated from few doses,[23]; CATDS: 8.3198711436125394E-2,1.53 µM
same,potency estimated from few doses,[24],1.32 µM
same,potency estimated from few doses,[8]; CATDS: 0.37273157205877999,0.0879 µM
same,potency estimated from few doses,[9]; CATDS: 0.16724223379061501,0.304 µM
same,potency estimated from few doses,[25],0.666 µM
same,potency estimated from few doses,[26],1.07 µM
same,potency estimated from few doses,[27],1.26 µM
same,potency estimated from few doses,[28],0.435 µM
same,potency estimated from few doses,[29]; CATDS: 9.29117270749487E-2,1.09 µM
CN(C)c1cc2c(Nc3ccc4nc(Cc5ccccc5)[nH]c4c3)ncnc2cn1 [GW301888X],potency estimated from few doses,[23]; CATDS: 0.115085372614253,1.8 µM
same,potency estimated from few doses,[30],0.0191 µM
same,potency estimated from few doses,[31],1.03 µM
same,potency estimated from few doses,"[16]; compound concentrations: 100 nM and 1000 nM (sheet 'Samples'), CATDS: 0.11921325436386",1.55 µM
same,potency estimated from few doses,[32],0.599 µM
same,potency estimated from few doses,[29]; CATDS: 0.27482887705752401,0.133 µM
